Experimental data as given in PubChem BioAssay AID1851 (National Center for Advancing Translational Sciences (NCATS), 2009).
Screen size: about 16,000 compounds; about 2,600 (16%) were called active. Inconclusive results (about 20%) are left out. These entries were drawn from the full list. Values without a mark were called inactive. The call rests on the fitted dose curve; in most records, active means well fitted curve in the direction sought with a large enough effect; inconclusive means small, poorly fitted or top-dose-only effect, or effect the other way; inactive means no such curve, though single readings can be large or run the other way.

Target: Cytochrome P450 2D6 (Homo sapiens) (UniProt P10635)
Sequence (P10635 whole entry, looked up): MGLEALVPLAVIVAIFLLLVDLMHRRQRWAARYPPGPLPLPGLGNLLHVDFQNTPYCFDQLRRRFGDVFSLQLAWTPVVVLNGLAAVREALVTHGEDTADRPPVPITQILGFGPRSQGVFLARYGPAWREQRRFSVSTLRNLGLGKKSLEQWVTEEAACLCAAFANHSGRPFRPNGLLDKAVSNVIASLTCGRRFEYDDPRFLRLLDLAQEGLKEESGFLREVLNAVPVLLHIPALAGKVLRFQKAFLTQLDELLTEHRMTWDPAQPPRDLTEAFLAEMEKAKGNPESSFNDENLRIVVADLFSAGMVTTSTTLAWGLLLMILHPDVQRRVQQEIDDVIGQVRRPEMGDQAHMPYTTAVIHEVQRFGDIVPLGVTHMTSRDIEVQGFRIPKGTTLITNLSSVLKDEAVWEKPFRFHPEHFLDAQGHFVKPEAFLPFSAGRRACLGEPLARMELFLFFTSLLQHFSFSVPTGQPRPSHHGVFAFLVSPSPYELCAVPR
Assay: Cytochrome panel assay with activity outcomes
Settings: recombinant CYP, pro-luciferin dealkylation, luminescence, p450-cyp2d6; series mostly up to 57.1 µM; activity, negative = inhibition: at the top concentration
On the % scale 0 is the no-effect control and ±100 the full control effect.

SMILES	activity, negative = inhibition	AC50
CS(=O)(=O)N1CCC2(CCCN(C(c3ccccc3)c3ccccc3)C2)CC1		5.01 µM (active)
COc1cccc([C@H](O)Cn2cc(-c3cccc(CON=C(C)C)c3)nn2)c1	-1.23% [at 11.4 µM]	
Cc1c(NC(=O)CSc2nnnn2C)c(=O)n(-c2ccccc2)n1C	3.7%	
Cc1nn2c(NCC(C)C)c3c(nc2c1-c1ccccc1)CCC3	-26.8%	
CNC(=S)Nc1ccc(Nc2ccccc2)cc1	-29.5%	
COc1ccc(NC(=O)N2CCC3(CC2)CCN(C(=O)c2cccc(F)c2)CC3)cc1	0.428%	
NC(=O)C[C@H](NC(=O)Cc1ccc(O)cc1O)C(=O)O	5.57%	
O=c1c2ccc([N+](=O)[O-])c3cccc(c32)c2nc3ccccc3n12	-14.8%	
O=Nc1c(-c2c(O)[nH]c3ccccc23)[nH]c2ccccc12	12.1%	
CC(C)c1ccc(C2C(C#N)=C(N)N3C(=C2C#N)Sc2ccccc23)cc1 (configuration not stated)	9.18%	
CCN(CC)CCN1C(=O)C(=O)/C(=C(/O)c2ccc(OC)cc2)C1c1cccs1 (configuration not stated)		14.1 µM (active)
COc1ccc(/C=N/NC(=S)NC2CCS(=O)(=O)C2)cc1OC (configuration not stated)	-4.59%	
Cc1ccc(COn2c(-c3ccc(Cl)cc3)nc3ccc([N+](=O)[O-])cc32)cc1	-20.1%	
CCCNC(=O)N1CCC(C(=O)c2ccc(F)cc2)CC1	-24.1%	
CC1CCC(C(=O)O)([C@H](Br)C(=O)O)CC1 (some centres not stated)	-1.57% [at 11.4 µM]	
CS(=O)(=O)N1CCC2(CC1)CN(Cc1nccs1)C2	4.64%	
CCOC(=O)CCCN	5.1% [at 11.4 µM]	
NC(=NCCCCCCN=C(N)/N=C(\N)Nc1ccc(Cl)cc1)/N=C(\N)Nc1ccc(Cl)cc1		7.94 µM (active)
CCCC/C=C/C(NC(=O)c1ccc(C(F)(F)F)cc1)c1ccccc1 (configuration not stated)	0.459%	
Nc1nc2c(c(=O)[nH]1)CN(CCCN1CCOCC1)CN2	0.904% [at 11.4 µM]	
COc1cc(C2C(C#N)=C(N)OC3=C2C(=O)CCC3)cc(OC)c1OC(=O)N1CCOCC1 (configuration not stated)	3.07%	
Cc1cc(CNC(=O)[C@@H]2C[C@H]2[C@@H](NP(=O)(c2ccccc2)c2ccccc2)c2ccccc2)nn1C	4.62%	
Oc1cc(O)c2c(c1)O[C@H](c1ccc(O)c(O)c1)[C@@H](O)[C@@H]2c1c(O)cc(O)c2c1O[C@@H](c1ccc(O)c(O)c1)[C@H](O)C2	-5.15% [at 11.4 µM]	
Cc1ccccc1C(=O)N1CCc2ccccc2C1	-16.4%	
CC1CCCCN1c1cc(C#N)c(C#N)cc1[N+](=O)[O-] (configuration not stated)		inactive

SMILES	activity, negative = inhibition	AC50
CC1(C)SC(=S)N(NC(=O)Nc2ccccc2)C1N(O)C(=O)Nc1ccccc1 (configuration not stated)		25.1 µM (active)
O=C1c2cccc3c(Cl)ccc(c23)C(=O)N1O		inactive
S=c1[nH]nc(CSCc2ccccc2Cl)n1-c1ccccc1	-16.7%	
CCC1(C)Cc2c(sc3nnn(CC(=O)Nc4cccc5ccccc45)c(=O)c23)CO1 (configuration not stated)		15.8 µM (active)
Cc1ccccc1OCC(=O)NC(=S)Nc1ccc(N2CCOCC2)c(Cl)c1	-1.79%	
Cn1c(=O)c2[nH]c(/N=N\N3CCN(CCO)CC3)nc2n(C)c1=O	3.89% [at 11.4 µM]	
CCOc1cc(CNc2ccc(OC)cc2)cc(Br)c1OCC(=O)NC(C)(C)C	-20.5%	
Cn1nc(-c2ccc(N3CCOCC3)c(NS(=O)(=O)c3ccc(Cl)cc3)c2)c2ccccc2c1=O	-7.84%	
COc1ccc(O)c(/C=N/NC(=O)c2ccc(OCc3cccc(Br)c3)cc2)c1	-5.88%	
N#CC(=C1CCCC1)c1nc(-c2ccccc2)cs1	-2.08%	
O=C(O)c1cccc(C(=O)O)c1S(=O)Cc1ccccc1 (configuration not stated)	-0.655% [at 11.4 µM]	
C=CCSc1nc(NC)c2sccc2n1	-15.6%	
CCCNC(=O)OC[C@@H]1O[C@H](CCO/N=C\C[C@H]2C=C[C@H](OC(C)=O)[C@@H](COC(C)=O)O2)C=C[C@@H]1Oc1ccc(OC)cc1	-15.6% [at 11.4 µM]	
CS(=O)(=O)c1ccccc1-c1nc(-c2cc(C(F)(F)F)cc(C(F)(F)F)c2)no1	-2.41%	
COc1ccc(CC(=O)O/N=C(\N)Cc2ccc(OC)cc2)cc1	3%	
CCn1c(C)[n+](CCCS(=O)(=O)[O-])c2cc(Cl)c(Cl)cc21	2.13%	
Cc1cn2c(-c3ccncc3)nnc2s1	-15.7%	
COc1cccc([C@H]2Oc3ccc(OC)cc3/C(=N\O[C@@H](C)c3cn([C@H](CO)Cc4ccccc4)nn3)[C@@H]2O)c1	-6.89% [at 11.4 µM]	
O=C(Nc1cccc(OC(=O)c2cccnc2)c1)c1cccnc1	-10.6%	
CCN1CCCC1Cn1cnc2c([nH]c3ccc(C)cc32)c1=O (configuration not stated)		4.47 µM (active)
O=c1[nH]c(=O)n(Cc2ccco2)c2c1C(C(F)(F)F)(C(F)(F)F)N=C(CCC1CCCCC1)N2	-3.9%	
O=C(CP(=O)(c1ccccc1)c1ccccc1)Nn1cnnc1	24%	
O=C1c2ccccc2-c2n[nH]c3cccc1c23		0.398 µM (active)
C=CCSc1nc2ccccc2n1C(=O)/C=C/c1cc(OC)c(OC)c(OC)c1	-18.1%	
Cc1cccc(NC(=O)c2onc3c2CCCC3)c1C	-14.9%	

SMILES	activity, negative = inhibition	AC50
NCCSc1nc(-c2ccccc2)c(-c2ccccc2)o1	5.57% [at 11.4 µM]	
O=c1[nH]c2cc(Cl)ccc2c(O)c1-c1ccc(Oc2ccccc2)cc1	-10.3%	
COc1ccc(C)cc1NC(=O)CSc1nnc(-c2ccc(OC)c(OC)c2)n1N	-12.9%	
c1ccc(-c2cccc(N3CC[C@@]4(CCCNC4)C3)c2)cc1		10 µM (active)
O=C(COc1ccc([N+](=O)[O-])cc1)NCc1ccccc1	-28.4%	
Oc1ccc(-c2nc(-c3ccc(F)cc3)c(-c3ccncc3)[nH]2)cc1		5.01 µM (active)
Cc1cccc(Cn2ncc(Cl)c(Cl)c2=O)c1	-7.8%	
Cc1cccc(Oc2ncnc3onc(C)c23)c1C	11.2%	
Cc1ccc(C(C2C(=O)CC(C)(C)CC2=O)C2C(=O)CC(C)(C)CC2=O)s1	2.33%	
O=C(COC(=O)c1cccc(S(=O)(=O)N2CCOCC2)c1)Nc1nc(-c2ccccc2Cl)cs1	-27.2%	
C1CCc2c(nc3nnnn3c2NC2CCCC2)C1	-12.2%	
CCOc1ccc(-c2c(=O)n(OCc3ccccn3)c3ccccc3[n+]2[O-])cc1	-21.6%	
CCOC(=O)c1cccc(NC(=O)COc2ccc([N+](=O)[O-])cc2)c1		1.41 µM (active)
C=CCN1CCc2c(cc(O)c(O)c2Cl)[C@H](c2ccccc2)C1		25.1 µM (active)
CC(C)=CCc1c2c(c3occ(-c4ccc(O)c(O)c4)c(=O)c3c1O)C=CC(C)(C)O2	-0.0819% [at 11.4 µM]	
CN(C)c1ccccc1CN1CCCN(Cc2ccccc2N(C)C)C1c1ccncc1		1.26 µM (active)
CN(C)C(=O)c1ccc(-n2nc(C(F)(F)F)c3c2CCCC3)cc1		8.91 µM (active)
CCCCS(=O)(=O)NC1=NCN(Cc2ccco2)CN1	-3.88%	
O=C(O)[C@@H](O)[C@@H](O)[C@H](O)[C@H](O)CO	0.284% [at 11.4 µM]	
Nc1nc(N)nc(CC(=O)O)n1	-1.79% [at 11.4 µM]	
COc1ccc(CCN2C(=O)C(Oc3ccccc3C)C2c2ccc3c(c2)OCO3)cc1OC (configuration not stated)		14.1 µM (active)
Cc1ccc(S(=O)(=O)N[C@H]2COC(=O)C/C=C\[C@@H](C)[C@H](NS(=O)(=O)c3ccc(C)cc3)COC(=O)C/C=C\[C@H]2C)cc1	4.7% [at 11.4 µM]	
COc1ccc(NC(=O)N2CCCC3(CCN(C(=O)c4csnn4)CC3)C2)cc1	-0.507%	
O=C(NCCc1ccccc1)C(=O)NCC1(c2ccccc2)CCCC1		inactive
N[C@@H](Cc1ncccn1)C(=O)O	-1.91% [at 11.4 µM]	

SMILES	activity, negative = inhibition	AC50
CCOC(=O)c1sc2nc(CC(=O)OC)nc(NCc3ccc(F)cc3)c2c1C		25.1 µM (active)
O=C(c1ccco1)N1CCC2(CC1)CN(c1ccccc1)C2	-1.67%	
CCOC(=O)N/N=C1/C[C@@H](O)[C@@H](O)[C@@H]2[C@@H]3C(=O)N(CC)C(=O)[C@H]3CC[C@@H]12	7.29% [at 11.4 µM]	
Cc1ccc(-n2nnnc2-c2cnc3ccc(Cl)cc3c2-c2ccccc2)cc1	-3.88%	
CON/C=C(\C=Nc1ccccc1)c1ncc(C(F)(F)F)cc1Cl	6.49%	
O=C(COc1ccc(-c2ccccc2)cc1)N/N=C/c1ccccc1Br	-26.4%	
CN(C)c1ccnc(Oc2ccc(Cl)cc2)c1C#N		5.01 µM (active)
COc1cccc(-c2csc(N3CCN(C(=S)Nc4ccccc4)CC3)n2)c1	-11.1%	
O=C(Oc1ccccc1)N1CCC2(CC1)CN(c1ccncc1)C2	5.3%	
N#CC(C#N)=NNc1ccc2cn[nH]c2c1	-16.6% [at 11.4 µM]	
COC(=O)[C@@H]1O[C@@H](c2c(OC)c(OC)c(C)c(OC)c2OC)[C@H](C)[C@@H](O)[C@@H]1C	15.2% [at 11.4 µM]	
Nc1cc(=O)[nH]c(SCC(=O)Nc2ccc(S(=O)(=O)N3CCOCC3)cc2)n1	-25.6%	
COc1ccc(-c2nc3cnc(N(C)C)nc3n(C[C@H]3CCCO3)c2=O)cc1	3.77%	
Cc1ccc(NC(=O)C(=O)NCc2ccc(/C=C(/C#N)C(=O)NCc3cccnc3)o2)cc1	-9.29%	
COC(=O)[C@@H]1C[C@H]1[C@@H](NC(=O)c1cc(C)nn1C)c1ccccc1		12.6 µM (active)
Nc1c(S(=O)(=O)O)cc(Nc2cccc(S(N)(=O)=O)c2)c2c1C(=O)c1ccccc1C2=O	-9.77% [at 11.4 µM]	
N.N.O=C(O)C1(C(=O)O)CCC1.[Pt]	-10.9%	
Cc1nn(S(=O)(=O)c2cccs2)c(C)c1Sc1ccc([N+](=O)[O-])cc1		2.24 µM (active)
Cn1c(=O)c(-c2ccc(Cl)cc2)nc2cncnc21	2.69%	
CCCN1C(=O)C2(/C(=C(\O)c3ccc4c(c3)OCCO4)C(=O)C(=O)N2CCCOC)c2ccccc21 (configuration not stated)	16.7%	
CC(=O)Nc1c(C(=O)N2CCOCC2)cnn1-c1ccc(C)c(C)c1	5.39%	
CC(C)[C@H](CO)Nc1nc(Nc2cc(N)cc(Cl)c2)c2ncn(C(C)C)c2n1	-14.6%	
